PubChem BioAssay (NCATS)
Results filed as inconclusive are left out. Active and inactive are the calls of the source. Unless noted, calls follow the shape of the dose curve; as a rule, active = well fitted curve in the direction sought with a large enough effect; inconclusive = small, poorly fitted or top-dose-only effect, or another doubt; inactive = no such curve, though single readings can be large; an effect the other way counts as inactive or inconclusive.

Legend:
[1] = qHTS for compounds that reverse cellular toxicity of Amyloid beta (A-beta) peptide in yeast: LOPAC Validation Assay (AID 720559)
How it was run: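 Activity is expressed relative to DMSO and an equimolar ferric chloride/clioquinol mix. Compounds were pinned into medium with A-beta-expressing yeast, grown 48 hr at 30 C, then read by absorbance at 600 nm.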

[2] = qHTS for Activators of Parkin Expression: LOPAC Validation Assay (NLuc Reporter) (AID 720572)
How it was run: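 Neuronal line stably carrying a FLuc/NLuc coincidence reporter under the Parkin promoter, seeded 24 h, then dosed in 7-point series for 24 h at 37 C. NLuc luminescence read after FLuc; normalized to DMSO and positive control (100%).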

[3] = qHTS for Activators of Parkin Expression: LOPAC Validation Assay (FLuc Reporter) (AID 720573)
How it was run: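 A neuronal cell line harbouring FLuc and NLuc reporters behind the Parkin promoter was exposed to compounds for 24 h. Firefly luciferase signal, measured after 10 min with detection reagent, was scaled to DMSO and positive-control wells.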

[4] = target: T1, Hexokinase-4 (Homo sapiens) + Glucokinase regulatory protein (Homo sapiens) (UniProt P35557+Q14397); experiment: qHTS assay for inhibitors of recombinant human GCK-GKRP interaction: Diaphorase-coupled assay (AID 743205)
T1 sequence (P35557 whole entry, looked up): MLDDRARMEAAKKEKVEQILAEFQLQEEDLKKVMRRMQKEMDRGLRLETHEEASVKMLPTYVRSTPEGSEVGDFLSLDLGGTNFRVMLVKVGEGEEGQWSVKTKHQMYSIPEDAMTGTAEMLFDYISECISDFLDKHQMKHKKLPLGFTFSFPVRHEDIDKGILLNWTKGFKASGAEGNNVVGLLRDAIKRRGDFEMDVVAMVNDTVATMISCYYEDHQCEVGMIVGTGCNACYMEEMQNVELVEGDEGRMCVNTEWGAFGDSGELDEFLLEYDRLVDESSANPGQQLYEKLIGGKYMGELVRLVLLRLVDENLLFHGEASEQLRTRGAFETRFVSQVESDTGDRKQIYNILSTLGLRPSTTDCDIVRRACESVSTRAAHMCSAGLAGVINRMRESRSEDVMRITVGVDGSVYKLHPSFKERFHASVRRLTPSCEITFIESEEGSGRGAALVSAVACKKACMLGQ
T1 sequence (Q14397 whole entry, looked up): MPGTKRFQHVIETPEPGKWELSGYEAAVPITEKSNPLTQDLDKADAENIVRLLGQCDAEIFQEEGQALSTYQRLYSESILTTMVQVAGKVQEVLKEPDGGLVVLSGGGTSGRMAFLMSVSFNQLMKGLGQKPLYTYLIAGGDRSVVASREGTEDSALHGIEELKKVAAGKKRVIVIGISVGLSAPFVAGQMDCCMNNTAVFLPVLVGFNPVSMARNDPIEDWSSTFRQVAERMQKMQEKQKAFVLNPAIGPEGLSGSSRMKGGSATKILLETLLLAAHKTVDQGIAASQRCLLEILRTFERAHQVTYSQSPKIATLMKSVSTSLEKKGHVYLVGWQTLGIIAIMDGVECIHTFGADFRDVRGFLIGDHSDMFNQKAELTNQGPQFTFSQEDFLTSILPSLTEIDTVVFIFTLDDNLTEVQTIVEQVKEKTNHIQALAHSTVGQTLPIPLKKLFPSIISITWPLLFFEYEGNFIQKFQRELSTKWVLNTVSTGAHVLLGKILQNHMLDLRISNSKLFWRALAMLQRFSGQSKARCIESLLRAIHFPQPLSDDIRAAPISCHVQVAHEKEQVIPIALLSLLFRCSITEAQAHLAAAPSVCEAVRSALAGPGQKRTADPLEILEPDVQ
How it was run: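 Inhibitors of the GCK–GKRP complex relieve GKRP suppression of GCK, detected through a G6PDH–diaphorase cascade reducing resazurin. Human GST-GCK and FLAG-GKRP are used at 10 nM with 5 mM glucose and 0.4 mM ATP.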

[5] = target: T1, Hexokinase-4 (Homo sapiens) + Glucokinase regulatory protein (Homo sapiens); experiment: qHTS assay for inhibitors of recombinant human GCK-GKRP interaction: ADP-Glo assay (AID 743206)
How it was run: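 GST-GCK and FLAG-GKRP (15 nM each in the dispensed mix, with 2 uM S6P) react with 0.4 mM ATP and 5 mM glucose (final) in Hepes pH 7.6 for 60 min at room temperature. ADP is measured by ADP-Glo luminescence.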

[6] = target: T1, Hexokinase-4 (Homo sapiens) + Glucokinase regulatory protein (Homo sapiens); experiment: qHTS assay for inhibitors of recombinant human GCK-GKRP interaction: HTRF assay (AID 743207)
How it was run: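 Steps: dispense GCK–GKRP complex (5 nM each, GST- and FLAG-tagged) with 2 uM S6P; pin in compounds; add XL665/Eu-cryptate-labelled antibodies; incubate 60 min at room temperature; read time-resolved FRET at 665 and 615 nm.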

[7] = Natriuretic polypeptide receptor (hNpr1) antagonism - Pilot counterscreen GloSensor control cell line (AID 1347045; calls by dose curve)
How it was run: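 Luminescence was read before and 20 min after adding 50 uM SNP, which stimulates soluble guanylyl cyclase. The HEK293 cells expressing the GloSensor cGMP sensor had been preloaded with 2% reagent for 2 h and treated with compound.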

[8] = target: Atrial natriuretic peptide receptor 1 (Homo sapiens) (UniProt P16066); experiment: Natriuretic polypeptide receptor (hNpr1) antagonism - Pilot screen (AID 1347049; calls by dose curve;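 also: agonist-evoked cGMP luminescence read 20 min after hNppA addition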)
How it was run: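 HEK293 cells co-expressing hNpr1 and the GloSensor pGS-40F cGMP luciferase sensor were preloaded with 2% GloSensor reagent for 2 h. Compounds were added for 30 min at room temperature, then cells were stimulated with 0.1 nM hNppA for 20 min before luminescence readout.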

[9] = target: Atrial natriuretic peptide receptor 2 (Homo sapiens) (UniProt P20594); experiment: Natriuretic polypeptide receptor (hNpr2) antagonism - Pilot subtype selectivity assay (AID 1347050; calls by dose curve)
Chain of Atrial natriuretic peptide receptor 2 (Homo sapiens) (P20594 whole entry, looked up): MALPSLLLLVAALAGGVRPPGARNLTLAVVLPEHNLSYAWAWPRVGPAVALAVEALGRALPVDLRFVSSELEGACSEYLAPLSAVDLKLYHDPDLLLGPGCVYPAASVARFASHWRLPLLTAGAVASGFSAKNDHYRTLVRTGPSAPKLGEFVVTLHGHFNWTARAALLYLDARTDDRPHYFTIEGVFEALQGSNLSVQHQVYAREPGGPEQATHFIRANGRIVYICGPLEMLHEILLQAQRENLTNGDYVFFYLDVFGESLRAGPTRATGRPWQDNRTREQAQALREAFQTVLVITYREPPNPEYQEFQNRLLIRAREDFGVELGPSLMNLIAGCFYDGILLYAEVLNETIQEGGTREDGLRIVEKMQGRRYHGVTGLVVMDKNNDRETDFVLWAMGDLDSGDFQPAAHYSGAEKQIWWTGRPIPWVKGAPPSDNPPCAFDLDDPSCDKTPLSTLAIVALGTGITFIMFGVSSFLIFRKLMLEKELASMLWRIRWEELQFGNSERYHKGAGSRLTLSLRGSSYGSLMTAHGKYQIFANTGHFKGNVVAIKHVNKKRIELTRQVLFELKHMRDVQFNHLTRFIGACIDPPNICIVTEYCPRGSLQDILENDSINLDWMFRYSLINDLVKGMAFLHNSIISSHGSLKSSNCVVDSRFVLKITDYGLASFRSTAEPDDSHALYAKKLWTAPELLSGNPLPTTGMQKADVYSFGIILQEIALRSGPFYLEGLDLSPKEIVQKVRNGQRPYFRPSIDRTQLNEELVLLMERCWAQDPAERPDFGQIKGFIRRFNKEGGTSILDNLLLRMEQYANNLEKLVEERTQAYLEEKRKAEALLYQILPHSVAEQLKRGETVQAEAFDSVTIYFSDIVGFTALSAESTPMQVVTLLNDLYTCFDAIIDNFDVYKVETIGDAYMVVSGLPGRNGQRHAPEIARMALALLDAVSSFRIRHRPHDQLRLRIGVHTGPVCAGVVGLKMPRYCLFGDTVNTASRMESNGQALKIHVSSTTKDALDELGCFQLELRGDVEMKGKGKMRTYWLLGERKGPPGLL
How it was run: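 cGMP-sensor HEK293/hNpr2 cells; 2% GloSensor reagent 2 h RT; compounds 30 min; baseline luminescence read; 1 nM hNppC agonist 20 min RT; final luminescence read by CCD camera. Antagonism = reduced post-agonist signal.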

[10] = NS1 protein of Zika virus - qHTS assay to identify small molecule inhibitors in human HEK 293 cells (AID 1347053); also: nearly all actives have a fitted effect of over 55% in size
How it was run: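 HEK 293 cells pretreated with compound for 1 h, then infected with ZIKV MR766 (MOI 0.5) for 24 h at 37 C. NS1 detected by TR-FRET with two anti-NS1 antibodies; normalized to uninfected (0%) and infected (100%) wells.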

[11] = target: T2, Tyrosine-protein phosphatase non-receptor type substrate 1 (Homo sapiens) + Leukocyte surface antigen CD47 (Homo sapiens) (UniProt P78324+Q08722); experiment: CD47-SIRPalpha protein protein interaction - LANCE assay qHTS validation (AID 1347057; active = well fitted curve in the direction sought with a large enough effect in the signal ratio, with a control signal flat, not every such curve was filed as active; the % refers to the signal ratio)
T2 sequence (P78324 whole entry, looked up): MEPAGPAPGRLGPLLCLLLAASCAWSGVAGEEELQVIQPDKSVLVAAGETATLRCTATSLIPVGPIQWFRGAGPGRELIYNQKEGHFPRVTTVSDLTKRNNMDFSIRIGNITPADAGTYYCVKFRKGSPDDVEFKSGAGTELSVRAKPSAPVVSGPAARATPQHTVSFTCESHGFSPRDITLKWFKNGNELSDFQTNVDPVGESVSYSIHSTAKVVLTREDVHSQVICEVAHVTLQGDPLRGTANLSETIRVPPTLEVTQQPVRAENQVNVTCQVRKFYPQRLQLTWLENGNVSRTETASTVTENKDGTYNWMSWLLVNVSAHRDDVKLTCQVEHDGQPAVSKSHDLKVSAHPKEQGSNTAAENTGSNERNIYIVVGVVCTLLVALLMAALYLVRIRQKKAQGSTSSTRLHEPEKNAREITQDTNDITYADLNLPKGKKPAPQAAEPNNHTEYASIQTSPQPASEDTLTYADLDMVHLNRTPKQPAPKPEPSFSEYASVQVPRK
T2 sequence (Q08722 whole entry, looked up): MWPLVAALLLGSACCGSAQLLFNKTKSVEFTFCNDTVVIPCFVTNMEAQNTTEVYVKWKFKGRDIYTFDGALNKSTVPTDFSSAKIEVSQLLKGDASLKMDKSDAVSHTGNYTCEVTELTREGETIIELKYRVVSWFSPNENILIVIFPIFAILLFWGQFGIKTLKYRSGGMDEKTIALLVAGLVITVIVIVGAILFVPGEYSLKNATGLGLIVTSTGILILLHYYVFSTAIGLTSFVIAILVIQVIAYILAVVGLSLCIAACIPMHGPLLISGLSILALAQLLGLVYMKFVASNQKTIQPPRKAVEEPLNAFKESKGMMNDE
How it was run: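 First, His-tagged CD47 and Eu-labelled anti-His antibody met the compound for 30 min; next, site-specifically biotinylated SIRPalpha was added for 30 min; finally streptavidin-APC was added before reading the TR-FRET ratio.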

[12] = target: T2, Tyrosine-protein phosphatase non-receptor type substrate 1 (Homo sapiens) + Leukocyte surface antigen CD47 (Homo sapiens); experiment: CD47-SIRPalpha protein protein interaction - HTRF assay qHTS validation (AID 1347058; active = well fitted curve in the direction sought with a large enough effect in the signal ratio, not every such curve was filed as active; the % refers to the signal ratio)
How it was run: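 TR-FRET read (Ch1/Ch2 ratio) of soluble extracellular CD47 and Avi-biotinylated SIRPalpha domains in PBS pH 7.4 with 0.05% IGEPAL; 7-point compound titration. Sequential 30 min room-temperature steps; non-biotinylated SIRPalpha as control inhibitor.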

[13] = target: T2, Tyrosine-protein phosphatase non-receptor type substrate 1 (Homo sapiens) + Leukocyte surface antigen CD47 (Homo sapiens); experiment: CD47-SIRPalpha protein protein interaction - Alpha assay qHTS validation (AID 1347059);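 also: bead proximity luminescence from CD47 binding SIRPalpha after compound preincubation with SIRPalpha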
How it was run: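 Soluble extracellular domains: Avi-tag biotinylated SIRPalpha (25 nM) preincubated 30 min RT with compound, then 6His-CD47 (12.5 nM) 30 min; Ni-NTA acceptor and streptavidin donor beads (10 ug/mL) 30 min, AlphaScreen read. PBS pH 7.4, 0.05% IGEPAL.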

[14] = target: Parathyroid hormone/parathyroid hormone-related peptide receptor (Homo sapiens) (UniProt Q03431); experiment: qHTS for PTHR1 Agonists: Optimization Screen against the NCGC LOPAC library (AID 1347079);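 also: GloSensor cAMP luminescence in HEK-293 GP2 cells expressing human PTHR1 with IBMX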
How it was run: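 Agonist readout: GloSensor cAMP luminescence, read after 15 min at room temperature. HEK-293-derived GP2 line carries PTHR1; compounds tested as a titration for 1 hr at 37C in presence of IBMX. M-PTH (1-15) served as control.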

[15] = test system: Zika virus NS2B-NS3 protease (unlinked); experiment: Optimization of GU AMC qHTS for Zika virus inhibitors: Unlinked NS2B-NS3 protease assay (AID 1347151); also: nearly all actives have a fitted effect of over 80% in size
How it was run: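 Percent inhibition is derived from the 15-min change in AMC fluorescence, normalized against no-inhibitor and no-enzyme controls, then fitted to a 4-parameter Hill curve. Aprotinin was the intraplate control.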

[16] = test system: Zika virus NS2B-NS3 protease; experiment: Primary screen GU AMC qHTS for Zika virus inhibitors (AID 1347154); also: nearly all actives have a fitted effect of over 70% in size
How it was run: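 Unlinked Zika NS2B hydrophilic domain/NS3 protease domain noncovalent complex (25 nM final) in 10 mM Tris-HCl pH 8.0, 0.01% Tween 20, with AMC peptide substrate. Fluorescence (ex 340, em 450 nm) change over 15 min, room temperature; percent inhibition fitted to 4-parameter Hill equation.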

[17] = target: Lysine-specific demethylase 5B (Homo sapiens) (UniProt Q9UGL1); experiment: Optimization screen for KDM5B Histone Demethylases FDH coupled qHTS against the LOPAC library (AID 1347166)
How it was run: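 KDM5BDeltaAP (200nM final) preincubated 10 min with compound, then 12.5uM H3K4Me3, 25uM a-ketoglutarate, ascorbate, Fe(II), NAD+ and FDH added; 50mM HEPES pH 7.5, 0.01% Tween-20. NADH fluorescence (340/450 nm) change over 30 min, room temperature.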

[18] = qHTS to identify inhibitors of the type 1 interferon - major histocompatibility complex class I in skeletal muscle: primary screen against the NCATS LOPAC collection (AID 1347405);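 also: lytic HiBiT luminescence reporting HLA-B protein level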
How it was run: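 Luminescence from HiBiT fused to endogenous HLA-B in CRISPR-engineered human myoblasts served as the read-out. Cells received 4.0 ng/ml IFN-beta plus compound (seven concentrations, 1:4.3 steps, highest 46 uM final) for 24 hrs before lytic detection.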

[19] = qHTS for inhibitors of adenylyl cyclases using a fission yeast platform: a pilot screen against the NCATS LOPAC library (AID 1347410)
How it was run: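 Growth medium went into the plates first, then compounds were pinned (final up to 57 µM), then CHP2027 yeast were added. Plates were incubated overnight (18 h) at 30C in the dark, and GFP was measured by laser scanning cytometry.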

[20] = target: Single-stranded DNA cytosine deaminase (Homo sapiens) (UniProt Q9GZX7); experiment: Validation qHTS assay for inhibitors of Activation Induced Cytidine Deaminase (AID): AID signal (AID 1347429)
Chain of Single-stranded DNA cytosine deaminase (Homo sapiens) (Q9GZX7 whole entry, looked up): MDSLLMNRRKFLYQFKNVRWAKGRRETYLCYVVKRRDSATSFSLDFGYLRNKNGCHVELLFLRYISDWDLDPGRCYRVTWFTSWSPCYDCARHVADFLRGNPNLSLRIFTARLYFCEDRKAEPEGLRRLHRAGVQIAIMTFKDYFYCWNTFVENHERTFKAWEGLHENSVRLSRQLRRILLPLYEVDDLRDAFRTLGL
How it was run: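 Fluorescence at 540 nm excitation and 590 nm emission reports ssDNA cytosine deamination by AID, with UDG in the same well. Compound-treated reactions ran 4 hr at room temperature with DJC20/DJC23 substrate, followed by 30 min NaOH treatment.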

[21] = Primary qHTS for inhibitors of La Crosse Virus (LACV) - induced cell death in SH-SY5Y cells (AID 1508616);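 also: top concentration of the series differs between compounds; higher means more rescue of cells from virus-induced death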
How it was run: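 Protection against LACV-induced cell death is scored in SH-SY5Y cells exposed to compounds and virus (0.01 MOI) for 6 days. Data normalized to virus-infected DMSO wells and virus-free DMSO wells.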

[22] = target: Calcium and integrin-binding protein 1 (Homo sapiens) (UniProt Q99828); experiment: Validation qHTS for Identification of Calcium Integrin Binding protein 1 (CIB1) Competitor (AID 1508618)
Chain of Calcium and integrin-binding protein 1 (Homo sapiens) (Q99828 whole entry, looked up): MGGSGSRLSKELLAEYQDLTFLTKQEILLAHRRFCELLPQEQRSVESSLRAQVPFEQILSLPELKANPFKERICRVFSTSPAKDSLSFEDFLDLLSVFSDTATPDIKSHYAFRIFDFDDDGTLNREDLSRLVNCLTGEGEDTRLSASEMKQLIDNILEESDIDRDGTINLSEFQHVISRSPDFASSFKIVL
How it was run: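 Fluorescence polarization with 1 uM CIB1-GST and 100 nM FITC-alphaIIb peptide in HEPES pH 7.4, NaCl, 5 mM CaCl2, Tween20. Compounds at up to 114 uM final, preincubated with protein 15 min; read after 15 min more at RT.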

[23] = Primary qHTS for small molecule stabilizers of the endoplasmic reticulum resident proteome: Secreted ER Calcium Modulated Protein (SERCaMP) assay (AID 1508630)
How it was run: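 GLuc-SERCaMP-expressing SH-SY5Y cells, pretreated 16 h with compound, are challenged with thapsigargin to empty ER calcium stores; after 4 h, coelenterazine is added directly to the medium and luminescence is imaged.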

[24] = target: Papain (Carica papaya) (UniProt P00784); experiment: Primary qHTS assay for inhibitors of the protease papain (AID 1645873);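 also: papain turnover of Z-FR-AMC read as the AMC fluorescence gain over 10 min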
Chain of Papain (Carica papaya) (P00784 whole entry, looked up): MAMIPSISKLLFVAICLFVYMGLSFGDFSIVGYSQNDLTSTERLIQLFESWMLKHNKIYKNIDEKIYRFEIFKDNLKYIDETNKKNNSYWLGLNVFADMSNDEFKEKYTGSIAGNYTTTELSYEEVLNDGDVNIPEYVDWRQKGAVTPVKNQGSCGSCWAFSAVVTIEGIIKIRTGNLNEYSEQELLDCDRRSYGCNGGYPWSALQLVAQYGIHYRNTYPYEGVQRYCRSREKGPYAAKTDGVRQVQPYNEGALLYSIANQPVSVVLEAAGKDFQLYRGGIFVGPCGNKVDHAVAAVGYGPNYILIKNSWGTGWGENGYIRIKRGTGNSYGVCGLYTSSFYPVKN

[25] = target: Catechol O-methyltransferase (Homo sapiens) (UniProt P21964); experiment: Confirmatory Screen for Target Class Profiling of Small Molecule Inhibitors of Methyltransferases (AID 1745852; calls by dose curve); conditions: MTase-Glo luminescence, SAH detection, recombinant enzyme; measured here: COMT max response; stronger effect = lower value
Chain of Catechol O-methyltransferase (Homo sapiens) (P21964 whole entry, looked up): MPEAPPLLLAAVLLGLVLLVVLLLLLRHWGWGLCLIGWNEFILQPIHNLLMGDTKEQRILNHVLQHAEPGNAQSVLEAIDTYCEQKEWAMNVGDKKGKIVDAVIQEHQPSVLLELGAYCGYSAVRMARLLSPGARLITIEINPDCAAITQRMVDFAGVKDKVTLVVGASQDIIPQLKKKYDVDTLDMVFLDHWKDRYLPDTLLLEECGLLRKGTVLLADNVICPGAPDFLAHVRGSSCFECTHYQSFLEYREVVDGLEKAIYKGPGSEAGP

[26] = target: Guanidinoacetate N-methyltransferase (Homo sapiens) (UniProt Q14353); experiment: as above; conditions: activity change, negative = inhibition: at 57.3 µM (top of the series) unless noted
[27] = target: Nicotinamide N-methyltransferase (Homo sapiens) (UniProt P40261); experiment: as above; conditions: MTase-Glo luminescence, SAH detection, recombinant enzyme; measured here: NNMT max response; stronger effect = lower value
Chain of Nicotinamide N-methyltransferase (Homo sapiens) (P40261 whole entry, looked up): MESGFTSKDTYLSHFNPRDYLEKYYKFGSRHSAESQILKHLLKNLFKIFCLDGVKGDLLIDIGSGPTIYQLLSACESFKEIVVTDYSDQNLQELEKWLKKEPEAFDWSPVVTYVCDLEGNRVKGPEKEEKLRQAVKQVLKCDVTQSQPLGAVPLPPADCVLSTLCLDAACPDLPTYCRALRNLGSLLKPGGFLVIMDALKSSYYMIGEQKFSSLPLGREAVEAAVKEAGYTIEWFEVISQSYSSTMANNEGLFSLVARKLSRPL

[28] = target: Phenylethanolamine N-methyltransferase (Homo sapiens) (UniProt P11086); experiment: as above; conditions: MTase-Glo luminescence, SAH detection, recombinant enzyme; measured here: PNMT max response; stronger effect = lower value
[29] = target: Metallo-beta-lactamase type 2 (Klebsiella pneumoniae) (UniProt C7C422); experiment: qHTS to identify inhibitors of the New Delhi Metallo-beta-lactamase (NDM): assay validation screen against the NCATS LOPAC Collection (AID 1794843);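 also: nitrocefin turnover by NDM-1 measured as 485 nm absorbance at plateau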
Chain of Metallo-beta-lactamase type 2 (Klebsiella pneumoniae) (C7C422 whole entry, looked up): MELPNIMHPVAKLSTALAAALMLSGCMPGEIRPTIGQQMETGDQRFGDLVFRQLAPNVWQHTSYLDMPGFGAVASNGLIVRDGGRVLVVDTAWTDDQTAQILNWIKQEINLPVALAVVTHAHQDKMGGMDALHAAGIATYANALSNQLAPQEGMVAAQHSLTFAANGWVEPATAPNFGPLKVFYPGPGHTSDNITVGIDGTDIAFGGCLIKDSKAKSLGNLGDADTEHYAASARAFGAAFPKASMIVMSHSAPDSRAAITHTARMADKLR
How it was run: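 NDM-1 at 2 nM final in 50 mM HEPES pH 7.0, 1 uM ZnSO4, 0.01% Tween20, preincubated with LOPAC compounds pinned in DMSO; 50 uM nitrocefin (stock) added. Hydrolysis read as absorbance at 485 nm in the plateau phase.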

[30] = target: Glutathione peroxidase 1 (Homo sapiens) (UniProt P07203); experiment: Primary qHTS Assay for Inhibitors of Recombinant Selenoprotein Glutathione Peroxidase 1 (GPX1) (AID 1845191); also: nearly all actives have a fitted effect of over 65% in size
Chain of Glutathione peroxidase 1 (Homo sapiens) (P07203 whole entry, looked up): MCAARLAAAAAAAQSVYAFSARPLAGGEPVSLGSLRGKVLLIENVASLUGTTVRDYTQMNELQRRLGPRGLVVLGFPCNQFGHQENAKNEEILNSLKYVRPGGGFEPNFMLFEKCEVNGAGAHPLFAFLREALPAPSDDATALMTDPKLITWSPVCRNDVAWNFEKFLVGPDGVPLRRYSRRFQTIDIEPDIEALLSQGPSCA
How it was run: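 Recombinant GPX1 (10 nM final) was preincubated with compound for 30 min at room temperature, then reacted with 1 mM GSH, 0.5 mM CHP, 0.5 mM NADPH and 100 nM glutathione reductase; NADPH fluorescence (340/450 nm) was read at 0 and 15 min.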

[31] = target: Phospholipid hydroperoxide glutathione peroxidase GPX4 (Homo sapiens) (UniProt P36969); experiment: Primary qHTS Assay for Inhibitors of Recombinant Selenoprotein Glutathione Peroxidase 4 (GPX4) (AID 1845192); conditions: outcome: dose series up to 50 µM unless noted; also: nearly all actives have a fitted effect of over 65% in size
Chain of Phospholipid hydroperoxide glutathione peroxidase GPX4 (Homo sapiens) (P36969 whole entry, looked up): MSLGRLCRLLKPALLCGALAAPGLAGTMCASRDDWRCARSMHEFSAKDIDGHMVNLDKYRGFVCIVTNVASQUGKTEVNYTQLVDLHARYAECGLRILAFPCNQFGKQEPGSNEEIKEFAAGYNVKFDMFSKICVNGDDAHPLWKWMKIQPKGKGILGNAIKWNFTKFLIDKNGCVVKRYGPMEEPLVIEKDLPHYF
How it was run: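 GR-coupled readout: 100 nM GR, 1 mM GSH, 0.5 mM NADPH; NADPH fluorescence (ex 340/em 450 nm) read at t=0 and after 15 min RT. GPX4 200 nM, preincubated 30 min with compound; substrate 0.5 mM CHP.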

C[C@H](Cc1ccccc1)Nc1ncnc2c1ncn2[C@@H]1O[C@H](CO)[C@@H](O)[C@H]1O
-3.97%: activity change, negative = inhibition [26]
-12.3%: activity [28]
4.48%: activity [27]
-28.1%: activity [25]
inactive: outcome [1] | outcome [2] | Potency [3] | outcome [4] | outcome [5] | outcome [6] | Potency [7] | Potency [8] | Potency [9] | outcome [10] | outcome [11] | outcome [12] | Potency [13] | outcome [14] | Potency [15] | Potency [16] | outcome [17] | Potency [18] | outcome [19] | Potency [20] | outcome [21] | outcome [22] | Potency [23] | Potency [24] | Potency [29] | Potency [30] | Potency [31]
